From PubChem BioAssay (NCI) come the findings set out here.

Test systems include RPMI-8226 leukemia; OVCAR-8 ovarian; OVCAR-5 ovarian; OVCAR-4 ovarian; SK-OV-3 ovarian; IGROV1 ovarian; OVCAR-3 ovarian; HS 578T breast; NCI/ADR-RES ovarian; T-47D breast; MDA-MB-435 melanoma; SW-620 colon; MCF7 breast; HCT-116 colon; HCC-2998 colon; KM12 colon.
Holding throughout (test): NCI-60 one-dose screen, 48 h (100 = growth as untreated, 0 = no growth, -100 = all killed)
Common to all, as to conditions: 10 µM

Compounds without any hit were thinned out: in the full panel of roughly 83,000, 20% have a hit.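 For each line, cells grew in 96-well plates with the test compound present at a single concentration for 48 hours.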 Unmarked numbers belong to inactive results. Active and inactive are the calls of the source. The calls were made as follows: active = growth percent below 10; inactive = the rest.

For the compound `Cc1cc(Cc2cc(C)c(O)c(C)c2)cc(C)c1O`, the growth in the assay with RPMI-8226 leukemia was 58.2%; in the assay with OVCAR-8 ovarian, 61.9%; with OVCAR-5 ovarian, 106%; in the assay with OVCAR-4 ovarian, 77.1%; in the assay with SK-OV-3 ovarian, 53%; in the assay on IGROV1 ovarian, 45.2%. For the same compound, the growth in the assay with OVCAR-3 ovarian is 28.2%; with HS 578T breast, 33.8%; in the assay on NCI/ADR-RES ovarian, 19.4%; with T-47D breast it was 52.8%; with MDA-MB-435 melanoma it was -29% (active); in the assay with SW-620 colon it was 21.6%. Further, the growth in the assay on MCF7 breast is 22.8%; in the assay on HCT-116 colon it was 30.6%; in the assay on HCC-2998 colon, 74.4%; in the assay with KM12 colon, 39.4%.

`CCCCCCCC(C)NCCO` (configuration not stated): the growth in the assay on RPMI-8226 leukemia is 107%; in the assay with OVCAR-8 ovarian, 98.7%; in the assay on OVCAR-5 ovarian, 111%; with OVCAR-4 ovarian, 118%; with SK-OV-3 ovarian it was 93.6%; in the assay with IGROV1 ovarian, 103%. Also, the growth with OVCAR-3 ovarian is 101%; in the assay with HS 578T breast, 99.4%; in the assay with NCI/ADR-RES ovarian, 111%; in the assay with T-47D breast it was 100%; in the assay with MDA-MB-435 melanoma it was 97.6%; in the assay on MCF7 breast it was 97.9%. Moreover, the growth with HCT-116 colon was 111%; in the assay with HCC-2998 colon, 105%; in the assay with KM12 colon, 102%.

Regarding `O=[N+]([O-])c1ccc(Oc2cc(Cl)c(Cl)cc2Cl)c(C(F)(F)F)c1`, the growth with RPMI-8226 leukemia was 97.3%; in the assay on OVCAR-8 ovarian it was 97.8%; with OVCAR-5 ovarian, 87%; in the assay on OVCAR-4 ovarian it was 93.8%; in the assay with SK-OV-3 ovarian it was 103%; in the assay with IGROV1 ovarian, 96.5%. In addition, the growth was 105% in the assay on OVCAR-3 ovarian; 104% with HS 578T breast; 109% with NCI/ADR-RES ovarian; 107% in the assay with T-47D breast; 95.6% in the assay on MDA-MB-435 melanoma; 106% in the assay on SW-620 colon. Moreover, the growth in the assay on MCF7 breast is 97.9%; in the assay with HCT-116 colon, 102%; with HCC-2998 colon, 123%; in the assay on KM12 colon it was 101%.

Turning to `CCCCCCCCCCCC[n+]1ccc(C(N)=O)cc1`, the growth was -6.05% (active) in the assay on RPMI-8226 leukemia; 16.1% in the assay on OVCAR-8 ovarian; 20.5% in the assay with OVCAR-5 ovarian; 48.8% with OVCAR-4 ovarian; 45.5% in the assay on SK-OV-3 ovarian; -18.7% (active) with IGROV1 ovarian. The growth in the assay with OVCAR-3 ovarian is 23.2%; in the assay on HS 578T breast, 31.3%; in the assay with NCI/ADR-RES ovarian it was 103%; in the assay with T-47D breast, 38.8%; in the assay with MDA-MB-435 melanoma it was 33.6%; with SW-620 colon, 23.6%. For the same compound, the growth in the assay with MCF7 breast was 40.2%; with HCT-116 colon, 25.6%; with HCC-2998 colon it was 25.8%; with KM12 colon, -47% (active).

`COc1cc(/C=N/NC(=O)c2ccccc2Nc2cccc(C(F)(F)F)c2)cc(OC)c1OC`: the growth with RPMI-8226 leukemia is 236%; in the assay with OVCAR-8 ovarian, 34.3%; in the assay on OVCAR-5 ovarian, 62.1%; in the assay on OVCAR-4 ovarian it was 9.6% (active); with SK-OV-3 ovarian, 16.1%; in the assay with IGROV1 ovarian it was -17.1% (active). Besides, the growth was -53.8% (active) in the assay on OVCAR-3 ovarian; 12.2% in the assay with HS 578T breast; 12.6% with NCI/ADR-RES ovarian; 29.6% in the assay with T-47D breast; -34% (active) in the assay with MDA-MB-435 melanoma; 3.91% (active) in the assay with SW-620 colon. Besides, the growth in the assay with MCF7 breast is 5.18% (active); with HCT-116 colon, 158%; with HCC-2998 colon, 28.2%; in the assay with KM12 colon, 16.6%.

For `CC(C)=CCc1cc(O)cc2c1OC(C=C(C)C)C1=C2C(=O)C2=C(C1=O)S(=O)(=O)CCN2` (configuration not stated), the growth in the assay on RPMI-8226 leukemia is 51.4%; in the assay on OVCAR-8 ovarian it was 10.8%; in the assay on OVCAR-5 ovarian, 152%; in the assay on OVCAR-4 ovarian, 5.54% (active); with SK-OV-3 ovarian it was 84.7%; in the assay on IGROV1 ovarian it was -0.954% (active). For the same compound, the growth was 0.638% (active) in the assay with OVCAR-3 ovarian; 70.3% in the assay on HS 578T breast; 91.7% in the assay on NCI/ADR-RES ovarian; -0.36% (active) with T-47D breast; -68.3% (active) with MDA-MB-435 melanoma; 4.52% (active) with SW-620 colon. The growth in the assay on MCF7 breast was -50% (active); with HCT-116 colon, -8.73% (active); with HCC-2998 colon, 36.4%; in the assay with KM12 colon it was 69.2%.

Turning to `O=C(Nc1ccc(Cl)c(Cl)c1)Nc1c(Oc2ccc(Cl)c(Cl)c2)ccc(Cl)c1S(=O)(=O)O`, the growth in the assay on RPMI-8226 leukemia was 14.9%; with OVCAR-8 ovarian, 27.7%; in the assay on OVCAR-5 ovarian it was 53.7%; in the assay on OVCAR-4 ovarian it was 65.6%; in the assay with SK-OV-3 ovarian, 22.4%; in the assay on IGROV1 ovarian, 30.4%. In addition, the growth was -9.85% (active) in the assay on OVCAR-3 ovarian; -5.79% (active) with HS 578T breast; 2.06% (active) with NCI/ADR-RES ovarian; 51.4% in the assay on T-47D breast; -31.4% (active) in the assay on MDA-MB-435 melanoma; 23.6% with SW-620 colon. Besides, the growth in the assay with MCF7 breast is 24.6%; in the assay on HCT-116 colon it was 23.5%; in the assay on HCC-2998 colon, 25.2%; in the assay with KM12 colon, 33.2%.

Turning to `COc1ccc(-c2nc3sc(-c4ccc(OC)cc4)c(-c4ccc(OC)cc4)n3c2/C=C/c2ccc(C(C)C)cc2)cc1`, the growth with RPMI-8226 leukemia was 97.4%; with OVCAR-8 ovarian, 97%; in the assay on OVCAR-5 ovarian it was 94.6%; with OVCAR-4 ovarian, 90.8%; in the assay on SK-OV-3 ovarian, 97.4%; with IGROV1 ovarian it was 111%. In addition, the growth was 100% in the assay with OVCAR-3 ovarian; 89.4% in the assay with HS 578T breast; 106% in the assay on NCI/ADR-RES ovarian; 97.2% in the assay with T-47D breast; 98.7% in the assay with MDA-MB-435 melanoma; 99.7% with SW-620 colon. The growth is 90.4% in the assay with MCF7 breast, 94.4% with HCT-116 colon, 111% in the assay with HCC-2998 colon and 102% with KM12 colon.

Consider `O=C1/C(=C\c2cn(C(=O)c3ccc(Cl)cc3)c3ccccc23)c2ccccc2N1C(=O)c1ccc(Cl)cc1`, for which the growth is 57.5% in the assay on RPMI-8226 leukemia; 78.7% with OVCAR-8 ovarian; 115% in the assay with OVCAR-5 ovarian; 72% with OVCAR-4 ovarian; 77% in the assay with SK-OV-3 ovarian; 80% in the assay with IGROV1 ovarian. Also, the growth in the assay with OVCAR-3 ovarian was 84.3%; in the assay with HS 578T breast it was 80.5%; in the assay on NCI/ADR-RES ovarian, 83.4%; with T-47D breast, 61.7%; in the assay on MDA-MB-435 melanoma, 97.6%; in the assay with SW-620 colon, 93.1%. Besides, the growth is 71.1% with MCF7 breast, 65.1% in the assay with HCT-116 colon and 24.3% in the assay on KM12 colon.
